# Source: PubChem BioAssay
# Activity calls are given as the source filed them.
# What was measured:
# [1] = compound effects on lung adenocarcinoma cell viability – A549, calcein-AM fluorescence, 48 h, basal, profiling panel (AID 1162); conditions: higher = more signal
# [2] = compound effects on differentiated 3T3-L1 adipocyte viability – cell-based, 3T3-L1 adipocytes, calcein-AM fluorescence, 48 h, basal, profiling panel (AID 1163); conditions: 3T3-L1 adipocytes viability, higher = more signal
# [3] = compound effects on hepatocellular carcinoma cell viability – HepG2, calcein-AM fluorescence, 48 h, basal, profiling panel (AID 1164); conditions: higher = more signal
# [4] = compound effects on multiple myeloma cell viability – MM1S, calcein-AM fluorescence, 48 h, basal, profiling panel (AID 1165); conditions: higher = more signal
# [5] = calcein-AM signal in unstimulated myeloma cells – cell-based, calcein-AM fluorescence, 48 h, PK04 Diversity Set, profiling panel (AID 1166); conditions: RPMI8226 myeloma viability, higher = more signal;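 further: cells grown under basal conditions without added stimulus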
# [6] = JC-1 mitochondrial signal, unstimulated HepG2 cells – cell-based, JC-1 fluorescence, 24 h, 100 nL compound, profiling panel (AID 1167); conditions: HepG2 mitochondrial potential, higher = more signal
# [7] = JC-1 mitochondrial signal, unstimulated adipocytes – cell-based, JC-1 fluorescence, 3T3-L1 adipocytes, 24 h, 100 nL compound, profiling panel (AID 1168); conditions: JC-1 mitochondrial fluorescence, higher = more signal, called active from +8 up or from −8 down
# [8] = JC-1 mitochondrial signal, unstimulated myeloma cells – cell-based, JC-1 fluorescence, RPMI8226, 24 h, 100 nL compound, profiling panel (AID 1169); conditions: JC-1 mitochondrial potential fluorescence, higher = more signal
# [9] = JC-1 mitochondrial signal, unstimulated MM1S myeloma – cell-based, JC-1 fluorescence, 24 h, 100 nL compound, profiling panel (AID 1170); conditions: MM1S mitochondrial potential, higher = more signal
# [10] = resazurin metabolic signal in A549 cells – cell-based, resazurin fluorescence, 24 h, PK04 Diversity Set, profiling panel (AID 1171); conditions: A549 viability, higher = more signal, called active from +8 up or from −8 down
# Further: test concentration not given here.
SMILES,z-score [1],z-score [2],z-score [3],z-score [4],z-score [5],z-score [6],z-score [7],z-score [8],z-score [9],z-score [10]
C[C@@H]1NC(=O)C([C@@H](C)OCc2ccccc2)NC(=O)[C@@]23C(=O)N[C@@H](Cc4ccccc4)C2[C@H](C)[C@@]2(C)O[C@H]2C3/C=C/C/C=C\CNC1=O (stereo not given in full),-0.405,0.387,-0.448,-0.129,-1.1,-0.121,0.782 (inactive),0.514,0.186,-0.0746 (inactive)
C[C@]1(C(=O)O)c2ccccc2C(=O)N(Cc2cc(F)cc(C(F)(F)F)c2)[C@H]1c1ccc(CO)cc1,0.653,0.658,-0.577,0.471,0.792,-0.23,0.235 (inactive),0.383,-0.703,1.27 (inactive)
CC(C)(C)N1CC=CC23O[C@@H]4C=CCOC(=O)[C@@H]4[C@H]2C(=O)N(CCO)[C@@H]3C1=O (stereo not given in full),-0.247,-0.229,-0.112,0.0476,-0.46,-0.731,0.316 (inactive),0.0281,-0.537,-0.465 (inactive)
COC(=O)[C@@]1(Cc2ccc(F)cc2)[C@H]2c3cc(C(=O)N(C)C)n(C)c3C[C@H]2CN1C(=O)c1ccccc1,0.888,-0.0909,-0.408,-0.364,-0.119,0.216,-0.574 (inactive),-0.325,-0.481,-0.452 (inactive)
[N-]=[N+]=Nc1ccccc1[C@@H]1OC(c2ccc(OCCCO)cc2)=N[C@]1(Cc1ccccc1)C(=O)NCCN1CCOCC1,-0.975,1.29,-0.876,-2.37,-4.18,0.153,-0.0447 (inactive),-1.26,-0.469,-0.908 (inactive)
CN(C)CCCC[C@@H]1NC(=O)[C@@H]2C[C@H](C(=O)NCCCCCN)[C@H](c3cccc(OCCO)c3)N2C1=O,2.2,0.494,1.44,-0.0351,0.891,1.63,-1.03 (inactive),-0.891,0.697,1.08 (inactive)
C[C@@H]1ON(c2ccc(I)cc2)[C@H](c2cccc(NC(=O)OCC3c4ccccc4-c4ccccc43)c2)[C@H]1C(=O)N1C(=O)OC[C@H]1Cc1ccccc1,1.25,0.575,0.671,-0.749,-0.326,-0.194,1.54 (inactive),-1.19,1.78,0.623 (inactive)
CCOC(=O)C1=C[C@@H](C(C)(C)C)N(S(=O)(=O)c2ccc(C)cc2)[C@H]1c1ccc(C#N)cc1,-0.368,-0.316,-1.12,-2.79,-2.17,1.63,-0.398 (inactive),-0.372,-0.555,1.69 (inactive)
CCOC(=O)c1cn(C[C@H](Cc2ccccc2)NC(=O)N[C@H](CO)CCc2oc(C(C)=O)c(C(=O)OC)c2C(=O)OC)nn1,-0.462,1.16,0.0702,-0.0594,-1.88,-1,0.871 (inactive),-0.44,-0.0478,-0.636 (inactive)
C=CC[C@@]1(C(=O)N(C)C)N=C(c2ccc(OCCCO)cc2)O[C@@H]1c1ccccc1CN=[N+]=[N-],1.01,-0.114,1.41,-1.81,-1.58,1.67,0.53 (inactive),-0.797,-0.479,0.189 (inactive)
CCCN1C(=O)[C@@]2(c3ccc([N+](=O)[O-])cc3)CC(=O)N(CC34CC5CC(CC(C5)C3)C4)[C@@H]2c2ccc(CO)cc21,0.129,-0.4,-0.301,-0.194,0.448,-0.885,-0.656 (inactive),0.282,-0.315,0.0382 (inactive)
CC(C)=C1C(=O)C(c2ccccc2)=C2CN3C(=O)N(CCc4ccccc4)C(=O)[C@]3(C)[C@H]21,0.559,-0.342,0.302,-2.06,-3.46,1.87,-1.43 (inactive),-0.879,-1.66,-0.337 (inactive)
O=C1NC(=O)C2C1C=CC(C(O)c1ccc(B(O)O)cc1)N2Nc1ccc(Cl)cc1Cl (stereo not given),-0.591,-1.33,-1.19,-1.62,-1.58,-1.75,-1.12 (inactive),0.482,-0.682,-0.616 (inactive)
COc1ccc([Si](C)(C)[C@H]2[C@H](CCO)O[C@@]3(C(=O)N(Cc4ccc(NC(=O)[C@H](C)O)cc4)c4ccccc43)[C@@H]2C)cc1,-3.33,1.36,-4.58,-2.64,-4.47,-2.19,0.843 (inactive),-1.11,-2.31,-5.03 (inactive)
COCCOC(=O)N1C(=O)[C@@]2(c3cc(C#CCC(C(=O)OC)C(=O)OC)ccc31)[C@H](C(N)=O)[C@H]1C(=O)O[C@H](c3ccccc3)[C@H](c3ccccc3)N1[C@@H]2c1ccc(O)cc1,-0.181,-0.187,-1.52,-3.37,-4.02,-0.864,2.05 (inactive),-1.19,-2.07,0.163 (inactive)
